Compounds with a hit are over-represented: about 2.6% of the library has one in this group of screens.
Cruzain inh noDet: blocks cruzain activity in detergent-free assay | P25779 | purified cruzain, Z-FR-AMC fluorescence, no detergent | Potency, µM, actives largely listed as inhibitors | 200,000 tested, 2.3% active | AID 1476; note: nearly all actives have a fitted effect of over 40% in size
Target sequence (P25779 123-467 limits assumed): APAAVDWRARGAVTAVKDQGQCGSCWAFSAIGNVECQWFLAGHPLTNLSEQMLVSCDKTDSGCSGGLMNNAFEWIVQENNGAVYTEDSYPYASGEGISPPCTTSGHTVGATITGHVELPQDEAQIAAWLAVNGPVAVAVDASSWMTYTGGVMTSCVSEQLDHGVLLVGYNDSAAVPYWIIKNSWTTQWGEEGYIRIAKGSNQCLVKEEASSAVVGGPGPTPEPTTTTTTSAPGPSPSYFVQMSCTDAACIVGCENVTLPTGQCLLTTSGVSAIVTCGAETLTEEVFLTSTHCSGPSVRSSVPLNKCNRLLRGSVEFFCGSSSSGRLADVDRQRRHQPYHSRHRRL
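Detergent-free condition (0.00005% Triton X-100) in acetate buffer pH 5.5 with DTT. 1.5 nM enzyme and compound were pre-mixed 15 min, then 2 uM Z-FR-AMC substrate added; reaction progress from fluorescence change between first and third reads (60 s).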
Cruzain Triton: cruzain (T. cruzi) inhibition with detergent; Potency, µM, most hits filed as inhibitors; 200,000 tested, 0.43% active; P25779; AID 1478; purified cruzain, Z-FR-AMC fluorescence, 0.01% Triton; note: nearly all actives have a fitted effect of over 40% in size
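Enzyme 1.5 nM, Z-FR-AMC 2 uM, NaOAc 100 mM pH 5.5, DTT 5 mM, Triton X-100 0.01%; 15 min RT compound preincubation; kinetic ex360/em450, 60 s delta.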
Each line names hits and unclear results; the compound was inactive in the other large screens. Calls come from the whole dose curve; as a rule, active = well fitted curve in the direction sought with a large enough effect; inconclusive = small, poorly fitted or top-dose-only effect, or another doubt; inactive = no such curve, though single readings can be large; an effect the other way counts as inactive or inconclusive.

CC1CCC/C(=N\NC(=S)Nc2ccccc2)C1 (stereo unspecified)	Cruzain Triton 14µM
CCCCN(C)CCCNC(=O)c1cc(-c2ccc(Br)s2)nc2ccccc12	none
Cc1ccccc1NC(=O)c1sc2nc3c(c(-c4ccco4)c2c1N)CCC3	none
O=C(Oc1ccc(N(Cc2cccs2)C2=NS(=O)(=O)c3ccccc32)cc1)c1ccco1	none
O=c1ccc2cc(OC3OC(CO)C(O)C(O)C3O)c(O)cc2o1 (stereo unspecified)	Cruzain inh noDet 13µM, Cruzain Triton 7.9µM
Cc1cccc(C(=O)Nc2ccc3nc(SCC(=O)N4CCc5ccccc54)sc3c2)c1	Cruzain inh noDet inconclusive
COc1ccccc1-n1c(SCC(=O)Nc2nnc(C)s2)nc2c(c1=O)SCC2	Cruzain Triton 22.4µM
COc1ccc(CN2CCc3c(c(=O)n4ncc(C(=O)N5CCN(c6ccccc6OC)CC5)c4n3C)C2)cc1	Cruzain inh noDet inconclusive
Cc1ccc(C)n1-c1nnc(N2CCC(C(=O)Nc3ccccc3Br)CC2)s1	none
CC(=O)c1ccc(NC(=O)c2nc(-c3ccccc3)n(-c3ccc(C)cc3)n2)cc1	none
Cc1ccc(NC(=O)/C(C#N)=C\c2ccc(Cl)cc2Cl)cc1C	none
CCC(C)(C)NC(=S)Nc1ccc(-c2nc3ccc(C)cc3s2)cc1	Cruzain inh noDet inconclusive
O=C(/C=C/NNC(=O)c1ccccc1)c1ccc(Br)cc1	Cruzain inh noDet inconclusive
CC(=O)N1CCC2(CC1)CCN(c1ncccn1)CC2	none
CCCOc1ccc(OC(=O)c2c(-c3ccccc3Cl)noc2C)cc1	none
Cc1cccc(NC(=O)c2cc(-c3ccc(C)s3)nc3ccccc23)n1	Cruzain inh noDet 20µM
CN(C)S(=O)(=O)c1cc(NC(=O)[C@H](Cc2ccccc2)N2C(=O)c3ccccc3C2=O)ccc1Cl	Cruzain inh noDet 20µM
CCCc1ccc(-c2cc(C(=O)NCCc3ccc(S(N)(=O)=O)cc3)c3ccccc3n2)cc1	none
CN(Cc1ccccc1)S(=O)(=O)c1ccc(OCC(=O)Nc2cccc([N+](=O)[O-])c2)cc1	none
O=C(CSc1nc2c([nH]c3ccccc32)c(=O)n1-c1ccc(F)cc1)NC1CCCCC1	none
CCN1C(=O)c2ccccc2S(=O)(=O)c2ccc(C(=O)NCc3ccc(F)cc3)cc21	none
COc1ccc2[nH]c3c(c2c1)CCNC3=O	none
O=c1cc(-c2ccccc2)oc2cc(O[C@@H]3O[C@H](CO)[C@@H](O)[C@H](O)[C@H]3O)c(O)c(O)c12	none
O=C(CSc1nc2ccccc2s1)N1c2ccccc2Sc2ccc(Cl)cc21	Cruzain inh noDet 16µM
CCOC(=O)c1sc(NC(=O)CSc2nc3ccccc3s2)c(C(=O)OCC)c1C	Cruzain inh noDet 20µM
CCOc1ncccc1C(=O)OCC(=O)Nc1ccc(-c2nc3ccc(C)cc3s2)cc1	none
CC(=O)c1ccc(NC(=O)c2nc(-c3ccccc3)n(-c3ccc(Cl)cc3)n2)cc1	Cruzain inh noDet 13µM
COc1ccc(C(=O)Nc2ccc3c(c2)CCCN3S(=O)(=O)c2ccc(C)cc2)cc1	Cruzain inh noDet inconclusive
Cc1cccc(NC(=O)/C(C#N)=C/c2cn(CC(=O)NCc3ccco3)c3ccccc23)c1	Cruzain inh noDet 10µM
Cc1cccc(C2=NN(c3ccc(Br)cc3)[C@@H](C(=O)N3CCOC3=O)[C@@H]2c2ccc([N+](=O)[O-])cc2)c1	Cruzain inh noDet 6.31µM
COc1ccc(NC(=O)c2oc3ccccc3c2NC(=O)Cc2coc3ccc(C)cc23)cc1	Cruzain inh noDet 25µM
O=C(Nc1nc2ccccc2n1CCN1CCCCC1)C1CCCCC1	none
NC(=O)c1c(N)sc2c1CCCC2	Cruzain inh noDet 20µM
COc1cccc(OCc2nnc(SCC(=O)N3c4ccccc4Sc4ccc(Cl)cc43)o2)c1	Cruzain inh noDet inconclusive
CSC1=NSC2=NC(=O)/C(=C\c3coc4ccccc4c3=O)C(=N)N12	Cruzain inh noDet inconclusive
O=C(/C=C/Nc1ccc(F)c(F)c1)c1ccc(Br)cc1	Cruzain inh noDet 25µM
Cn1c(=O)c2c(nc(NCc3ccccc3)n2Cc2ccc(Cl)c(Cl)c2)n(C)c1=O	none
COC(=O)c1c(-c2ccccc2)csc1NC(=O)CSc1ncnc2sc(C)c(C)c12	Cruzain inh noDet 6.31µM
COC(=O)c1ccc(Cn2c(=O)cc(C)c3c(C)nn(C)c32)cc1	none
COC(=O)c1cc(-c2ccc(Cl)cc2)c2c(=O)[nH]c(=O)n(C)c2n1	none
COc1ccc2nc(-n3c(C)ccc3C)sc2c1	none
CCOc1ccc2nc(N3C(=O)/C(=C/c4ccccc4)NC3=S)sc2c1	Cruzain inh noDet 13µM
COCCN1Cc2c(sc(C)c2C)N(C(=O)c2ccccc2)C1	none
O=C(CCCN1C(=O)/C(=C/c2cccc(Br)c2)SC1=S)Nc1ccccn1	Cruzain inh noDet 25µM
O=C(c1cn(-c2ccccc2)nc1-c1ccccc1)n1nnc2ccccc21	Cruzain inh noDet inconclusive
Cc1cc(S(=O)(=O)NCc2ccccc2)ccc1OCC(=O)Nc1cccc([N+](=O)[O-])c1	Cruzain inh noDet 25.1µM
COCCn1c(=O)c(C)nc2cnc(Oc3ccccc3)nc21	none
Cc1c(NC(=O)CSc2ccc(Cl)cc2)cccc1-c1nc2cc(Cl)ccc2o1	Cruzain inh noDet 25.1µM
CC(=O)N1CCC2(CCCN(Cc3cc(C(F)(F)F)cc(C(F)(F)F)c3)C2)CC1	none
COc1ccc(NC(=O)c2c(C)oc3ccc(O)c(CN4CCN(Cc5ccccc5)CC4)c23)cc1Cl	none
CC(=O)N1CCOc2cc(S(=O)(=O)Nc3c(C)cccc3C(C)C)c(Cl)cc21	none
Cc1snc2sc(C(=O)c3ccc(Br)cc3)c(N)c12	Cruzain inh noDet 15.8µM, Cruzain Triton 20µM
CCn1cc(C(=O)N2CCN(c3ccc(F)cc3)CC2)c(=O)c2cc(S(=O)(=O)N3CCOCC3)ccc21	Cruzain inh noDet inconclusive
CCOC(=O)c1c(/N=C/c2c(O)n(-c3ccccc3F)c(=S)[nH]c2=O)sc2c1CCCC2	Cruzain inh noDet 15.8µM
CCN(CC)S(=O)(=O)c1ccc(N=Nc2c(C)[nH]n(C(N)=S)c2=O)cc1	none
CCOC(=O)c1sc(NC(=O)CSc2nc3c(c(=O)n2-c2ccc(C)cc2)SCC3)c(C(=O)OCC)c1C	Cruzain inh noDet 6.31µM
O=C(Cc1ccc(Cl)cc1)Nc1ccc2oc(-c3ccncc3)nc2c1	none
N=C1S/C(=C\c2ccccc2F)C(=O)N1c1ccc(F)cc1	Cruzain inh noDet inconclusive
C=C(C)CSc1nc2sc3c(c2c(=O)n1-c1ccccc1)CCC(C)C3 (stereo unspecified)	none
Cc1cccc(C2=NN(c3ccccc3)[C@@H](C(=O)N3CCOC3=O)[C@@H]2c2ccc(F)cc2)c1	Cruzain inh noDet inconclusive
CCCCNC(=O)[C@@H](c1ccccc1)N1Cc2ccccc2C1=O	none
CCOC(=O)c1ccccc1NC(=O)CSc1ncc2c(n1)-c1ccccc1N(CC)S2(=O)=O	none
Cc1ccc(CNC(=O)c2nn(-c3ccc(Cl)cc3)nc2CO)cc1	none
NC(=O)Cn1c(=O)n(Cc2ccco2)c(=O)c2c3c(sc21)CCCCC3	none
COc1ccc2c(CNCCc3cccs3)c(C(=O)O)n(Cc3ccccc3C)c2c1	none
CN(C)c1ncc2nc(-c3cc(F)cc(F)c3)c(=O)n(C)c2n1	Cruzain inh noDet 20µM
O=C(N/N=C/c1ccccc1Cl)c1n[nH]c2c1CCCC2	Cruzain inh noDet 25.1µM
CSc1ccc(Cn2nnc(C(=O)Nc3ccc(C)c(C)c3)c2N)cc1	Cruzain inh noDet 25µM
CC1=CSC2=NC(=O)/C(=C\c3cccn3-c3ccc([N+](=O)[O-])cc3)C(=N)N12	Cruzain inh noDet inconclusive
N=C1S/C(=C\c2ccccc2)C(=O)N1c1ccc(F)cc1	Cruzain inh noDet 25µM
CCOc1ccc(NC(=O)c2oc3ccccc3c2NC(=O)C(C)Oc2ccccc2)cc1 (stereo unspecified)	Cruzain inh noDet 32µM
CCOCCc1nnc(NC(=O)C(=O)c2cc(C)n(-c3ccc(C)cc3C)c2C)s1	Cruzain inh noDet inconclusive
